From PubChem BioAssay (NCI)
About 79,000 compounds went through this panel and 15% of them were active in at least one assay; those are over-represented in the sample as a whole. A number with no mark means an inactive call. Activity calls are given as the source filed them. No stated cut-off is given here; in the data, active means growth inhibition above about 70%; inactive means the rest.

Assay: NCI Yeast Anticancer Drug Screen. Data for the bub3 strain (AID 167)
Conditions: S. cerevisiae bub3 mutant strain, at 50.0 µM, stronger effect = higher value
Outline: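 Whole-cell yeast assay. The mutant strain was incubated with compounds, and growth inhibition was determined by comparison with vehicle-treated cells.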

Structure (SMILES) | growth inhibition
COc1ccc([N+](=O)[O-])c(C(OC(C)=O)OC(C)=O)c1OC(C)=O | 1.15%
CCCC(C)C(=O)OC1CCCC1 (stereo unspecified) | 13.6%
O=C(NC(=S)Nc1ccsc1)c1ccccc1 | -2.15%
CN(C)CCNC(=O)c1cccc(C(C)(C)C)c1[N+](=O)[O-] | -19.1%
CC(C)=C1CCC(CN2CCOCC2)C1=O (stereo unspecified) | -2.6%
CCC(C)NC(=O)/C=C/C(=O)NC(C)CC (stereo unspecified) | 4.95%
Cn1cc(/C=C/C(=O)c2ccccc2[N+](=O)[O-])c2ccccc21 | 0.6%
COC(=O)C[C@H](C)[C@H](C)CC(=O)O | -0.45%
CCCCCN(CCCCC)C(=S)[S-].CCCCCN(CCCCC)C(=S)[S-].[Zn] | 42.1%
O=C1c2ccccc2-c2cc(F)ccc21 | 17.6%
O=c1[nH]c2cc3ccccc3cc2c2ccccc12 | -1.7%
CC(=O)OC1CCC2(C)C(=CCC3C2CCC2(C)C3CC(Br)C2(O)C(C)=O)C1 (stereo unspecified) | 4.1%
O=c1[nH]c(=O)n(C2OC(COP(=O)(O)OP(=O)(O)OC3OC(CO)C(O)C(O)C3O)C(O)C2O)cc1F (stereo unspecified) | -15.3%
O=C(O)c1cc(Cl)cc([N+](=O)[O-])c1 | 23%
O=C(O)c1ccc(C(=O)O)c(C(=O)O)c1.[NH-]C1CCCCC1[NH-].[Pd+2] | 3.95%
COC1=NS(=O)(=O)C2(O1)c1ccccc1-c1ccccc12 | 25.8%
CCOC(=O)/C(O)=C(/C=NC(=S)c1ccncc1)C(=O)OCC | -13.8%
CCC1(C)C(=O)SC(=S)N1C (stereo unspecified) | -0.7%
CC(=O)C1(SCCO)CCC2C3CCC4=CC(=O)CCC4(C)C3CCC21C (stereo unspecified) | 41.1%
CCCCCCc1c(C)nc(N)[nH]c1=O | 10%
CN(C)C(CN)CC1=C(CC(CN)N(C)C)CCC1 (stereo unspecified) | -5.25%
CC(=N\NS(=O)(=O)c1ccc(C)cc1)/C(C)=N/NS(=O)(=O)c1ccc(C)cc1 | 0.95%
O=C(N/N=C\c1ccccc1)Nc1cccc2ccccc12 | 27.9%
COc1ccc(NC(=O)Nc2cccc(Cl)c2C)c(OC)c1 | 9.85%
C=CCOC(=O)NC(CCC(N)=O)C(=O)O (stereo unspecified) | -1%
CC1(C)OCN(c2ccc(Cl)cc2)Cn2c1nc1ccccc12 | -25.9%

Assay: NCI Yeast Anticancer Drug Screen. Data for the mlh1 rad18 strain (AID 175)
Conditions: S. cerevisiae mlh1 rad18 strain growth inhibition; at 50.0 µM; stronger effect = higher value
Outline: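 Growth inhibition of the yeast strain was measured after compound exposure and expressed relative to vehicle-treated controls. The strain carries defined defects in DNA damage repair.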

Structure (SMILES) | growth inhibition
Cc1cccc(NC(=O)C(Cl)Cl)n1 | -18.1%
COC(=O)c1nc(=S)[nH]c(C(=O)OC)c1C(=O)c1cccc2ccccc12 | 13.1%
CC(=N/N(C)c1ccccc1)/C(C)=N/N(C)c1ccccc1 | 15.8%
O=C(C(=Nc1ccccc1)C(=Nc1ccccc1)C(=O)c1ccccc1)c1ccccc1 | 37%
CCc1c(NCCO)c(C(=O)NCCO)c2nc3ccccc3n2c1NCCO | 11.8%
O=C1OC(=O)C2C1C1C=CC2C1(c1ccccc1)c1ccccc1 (stereo unspecified) | 7%
CC(=O)OCC1OC(n2cnc3c(N)ncnc32)C(O)C1O (stereo unspecified) | -11.2%
Clc1cccc(C2N3CCCCC3[C@@H]3c4[nH]c5ccccc5c4CCN23)c1 (stereo partly specified) | 1.7%
CC1(C)SCCNC1=O | 4.75%
O=C1NC(=Nc2ccccc2Cl)SC1C(=O)Nc1ccc([N+](=O)[O-])cc1[N+](=O)[O-] (stereo unspecified) | -12.1%
CCSCC1C(=O)C23C(O)C1CCC2C12COC3(O)C(O)C1C(C)(C)CCC2O (stereo unspecified) | 7.05%
CC(C)(C)NC(=S)N/N=C/c1ccccn1 | 89.7% (active)
N#CC(C(=O)O)C1(c2ccccc2)CCCCC1 (stereo unspecified) | -3.45%
CC(C)(C)c1cc(-c2c3nc(c(-c4cc(C(C)(C)C)cc(C(C)(C)C)c4)c4ccc([nH]4)c(-c4cc(C(C)(C)C)cc(C(C)(C)C)c4)c4nc(c(-c5cc(C(C)(C)C)cc(C(C)(C)C)c5)c5ccc2[nH]5)C=C4)C=C3)cc(C(C)(C)C)c1 | 31.2%
COc1ccc([N+](=O)[O-])c(C(OC(C)=O)OC(C)=O)c1OC(C)=O | -9.4%
CCCC(C)C(=O)OC1CCCC1 (stereo unspecified) | 2.95%
O=C(NC(=S)Nc1ccsc1)c1ccccc1 | -6.35%
CN(C)CCNC(=O)c1cccc(C(C)(C)C)c1[N+](=O)[O-] | -20%
CC(C)=C1CCC(CN2CCOCC2)C1=O (stereo unspecified) | 87% (active)
CCC(C)NC(=O)/C=C/C(=O)NC(C)CC (stereo unspecified) | 8.5%

Structure (SMILES) | growth inhibition
Cn1cc(/C=C/C(=O)c2ccccc2[N+](=O)[O-])c2ccccc21 | 2.85%
COC(=O)C[C@H](C)[C@H](C)CC(=O)O | -12.9%
CCCCCN(CCCCC)C(=S)[S-].CCCCCN(CCCCC)C(=S)[S-].[Zn] | 60.8%
O=C1c2ccccc2-c2cc(F)ccc21 | -0.1%
O=c1[nH]c2cc3ccccc3cc2c2ccccc12 | 14.2%
CC(=O)OC1CCC2(C)C(=CCC3C2CCC2(C)C3CC(Br)C2(O)C(C)=O)C1 (stereo unspecified) | 30.4%
O=c1[nH]c(=O)n(C2OC(COP(=O)(O)OP(=O)(O)OC3OC(CO)C(O)C(O)C3O)C(O)C2O)cc1F (stereo unspecified) | 9.85%
O=C(O)c1cc(Cl)cc([N+](=O)[O-])c1 | 52.9%
O=C(O)c1ccc(C(=O)O)c(C(=O)O)c1.[NH-]C1CCCCC1[NH-].[Pd+2] | 9.65%
COC1=NS(=O)(=O)C2(O1)c1ccccc1-c1ccccc12 | 12.3%
CCOC(=O)/C(O)=C(/C=NC(=S)c1ccncc1)C(=O)OCC | -31%
CCC1(C)C(=O)SC(=S)N1C (stereo unspecified) | 5.6%
CC(=O)C1(SCCO)CCC2C3CCC4=CC(=O)CCC4(C)C3CCC21C (stereo unspecified) | 77.2% (active)
CCCCCCc1c(C)nc(N)[nH]c1=O | -1.05%
CN(C)C(CN)CC1=C(CC(CN)N(C)C)CCC1 (stereo unspecified) | 17.6%
CC(=N\NS(=O)(=O)c1ccc(C)cc1)/C(C)=N/NS(=O)(=O)c1ccc(C)cc1 | -8.3%
O=C(N/N=C\c1ccccc1)Nc1cccc2ccccc12 | -9.75%
COc1ccc(NC(=O)Nc2cccc(Cl)c2C)c(OC)c1 | 5.6%
C=CCOC(=O)NC(CCC(N)=O)C(=O)O (stereo unspecified) | 16.3%
CC1(C)OCN(c2ccc(Cl)cc2)Cn2c1nc1ccccc12 | -9.25%
